This passage reports Potency results from PubChem BioAssay (NCATS).

The structures appear in SMILES notation. Results filed as inconclusive are left out. Entries that show only a call come without a potency. Activity calls are given as the source filed them. Calls come from the whole dose curve; as a rule, active = well fitted cell-killing curve with a large enough effect; inconclusive = small, poorly fitted or top-dose-only effect; inactive = flat fitted curve, though single readings scatter.
Potency is the fitted concentration of half-maximal effect.

The experiment is described as follows: Cell Viability - LYMP2-014 (AID 983). Note: nearly all actives have a fitted effect of over 50% in size. The conditions noted are these: LYMP2-014 lymphoblastoid cells, viability qHTS; series mostly up to 92.2 µM. The text has this: NIH Chemical Genomics Center [NCGC]
NIH Molecular Libraries Screening Centers Network [MLSCN]
National Institutes of Environmental Health Sciences [NIEHS]
National Toxicology Program [NTP]
We have developed a 1536-well cell-based assay for quantitative high throughput screening (qHTS) against a number of cell lines to determine in vitro cytotoxicity of small molecules. This particular assay uses a human lymphoblastoid cell line (LYMP2-014) purchased from Coriell Institute for Medical Research.
NCGC Assay Protocol Summary:
The CellTiter-Glo luminescent cell viability assay (Promega) is a homogeneous method to measure the number of viable cells in culture. The end point readout of this assay is based on quantitation of intracellular ATP, an indicator of metabolic activity, using the luciferase reaction. Luciferase catalyzes the oxidation of beetle Luciferin to oxyluciferin and light in the presence of ATP. The luminescent signal is proportional to amount of ATP present.
Using the CellTiter-Glo luminescent cell viability assay, the amount of cellular ATP was measured in the lymphoblastoid cell line with complete culture medium following compound treatment for 24 hours. The assay was performed in opaque white Kalypsys 1536-well plates. In the screen, tetraoctylammonium bromide was used as positive control. Library compounds were measured for their ability to cause acute toxicity in the cell line, as reflected by a decrease in intracellular ATP levels, in a concentration-dependent manner. […] AC50 values were determined from concentration-response data modeled with the standard Hill equation.
qHTS protocol for CellTiter Glo lymphoblastoid cellular assay
[Step] [Parameter] [Value] [Description]
1. Reagent; 5 uL; 2500 lymphoblastoid cells/well
2. Time; 5 hr; 37 C incubation
4. Controls; 23 nL; Tetraoctylammonium bromide 6.4pM to 92 uM
5. Time; 24 hr; 37 C incubation
6. Reagent; 5 uL; CellTiter Glo reagent
7. Time; 30 min; Room Temperature
8. Detection; Luminescence; Viewlux plate reader
Keywords: cell viability, cytotoxicity, lymphoblastoid cell line, luminescence, NTPHTS, NTPHTS_NCGC, NIEHS, DSSTox, MLSMR, MLSCN, NIH Roadmap, qHTS, NCGC
With `CN(C)c1ccc(C2(c3ccc(N(C)C)cc3)OC(=O)c3cc(N(C)C)ccc32)cc1`, the Potency entry was “inactive”. `CCCCCCCC[N+](CCCCCCCC)(CCCCCCCC)CCCCCCCC`: the Potency was 6.31 µM (active).

Consider `CC(=O)Nc1ccc(C(=O)CCl)cc1`, for which the Potency was 7.94 µM (active).

With `CCC(C)Nc1ccc(NC(C)CC)cc1` (stereo not drawn), the Potency was 5.01 µM (active). Regarding `C=C(C)c1ccccc1`, the Potency entry was “inactive”. As for `Cc1cccc(O)c1C`, the Potency result was “inactive”. With `Cc1cc(Nc2ccc(O)cc2)ccc1N`, the Potency is 50.1 µM (active).

Turning to `O=C1OC(O)C(C(Cl)Cl)=C1Cl` (stereo not drawn), the Potency is 25.1 µM (active). In the case of `c1ccc2c(c1)ccc1cc3c(ccc4ccccc43)cc12`, the Potency result was “inactive”. As for `O=C(/C=C/c1ccc(O)c(O)c1)OC1C[C@](O)(C(=O)O)C[C@@H](O)[C@H]1O` (stereo partly drawn), the Potency result was “inactive”. As for `CCCCCC/C(C=O)=C\c1ccccc1`, the entry is “inactive”; as for `CN1[C@H]2CC(OC(=O)[C@H](CO)c3ccccc3)C[C@H]1[C@H]1O[C@H]12` (stereo partly drawn), “inactive”; as for `O=Cc1ccc(Cl)c(Cl)c1`, “inactive”. Take `C=CC(=O)OCCOCCOC(=O)C=C`: the Potency was 20 µM (active).

Take `CO[C@H]1/C=C/O[C@@]2(C)Oc3c(C)c(O)c4c(O)c(c5c(c4c3C2=O)NC2(CCN(CC(C)C)CC2)N=5)=NC(=O)/C(C)=C\C=C\[C@H](C)[C@H](O)[C@@H](C)[C@@H](O)[C@@H](C)[C@H](OC(C)=O)[C@@H]1C`: the Potency entry is “inactive”. In the case of `O=C(OCC(COC(=O)c1ccccc1)(COC(=O)c1ccccc1)COC(=O)c1ccccc1)c1ccccc1`, the Potency result was “inactive”. On to `c1ccc2c(c1)-c1cccc3c1c-2cc1ccccc13`, for which the Potency entry is “inactive”.

Regarding `O=[N+]([O-])c1cc([N+](=O)[O-])c2ccc(S(=O)(=O)O)cc2c1O`, the Potency result is “inactive”.

In the case of `O=C1OC2(c3cc(Br)c(O)c(Br)c3Oc3c2cc(Br)c(O)c3Br)c2c(Cl)c(Cl)c(Cl)c(Cl)c21`, the Potency result was “inactive”.

As for `O=C=Nc1ccc(Cc2ccc(N=C=O)cc2)cc1`, the Potency result was “inactive”. Take `Nc1ccc2cc3ccccc3cc2c1`: the Potency result is “inactive”. Regarding `CNc1ccc(O)cc1`, the Potency was 6.31 µM (active). `Cc1cc(O)c(C(C)(C)C)cc1Sc1cc(C(C)(C)C)c(O)cc1C`: the Potency is 39.8 µM (active).
